From PubChem
PfGluPho inh = PfG6PD (Plasmodium falciparum) enzyme inhibition. PfGluPho enzyme, NADPH resazurin-diaphorase fluorescence. AID 504690. inhibition, % at 20 µM. 350,000 compounds, 0.78% hits;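 active = inhibition reaching at least a set limit at 20 µM in the primary screen, cut at about 59% in these data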;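 also: 0% = DMSO wells with substrate and 100% = DMSO wells lacking glucose-6-phosphate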
Cardio protect = protects H9c2 cardiomyocytes from peroxide injury; H2O2 injury protection, ATPLite, 2 h; protection from H2O2 cell death, % at 20 µM; 360,000 compounds, 0.63% hits; AID 588492;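 active = compounds giving at least 50% protection of heart cells from peroxide-induced death in the single-dose screen, raw or plate-pattern-corrected value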;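 also: 0% = DMSO wells with peroxide and 100% = DMSO wells without peroxide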
PHOSPHO1 inh = blocks human PHOSPHO1 phosphatase activity. Q8TCT1. recombinant PHOSPHO1, absorbance phosphatase assay. inhibition, % at 13.3 µM. 290,000 compounds, 1.1% hits; in the data active = inhibition above about 60%
Target sequence (Q8TCT1 whole entry, looked up): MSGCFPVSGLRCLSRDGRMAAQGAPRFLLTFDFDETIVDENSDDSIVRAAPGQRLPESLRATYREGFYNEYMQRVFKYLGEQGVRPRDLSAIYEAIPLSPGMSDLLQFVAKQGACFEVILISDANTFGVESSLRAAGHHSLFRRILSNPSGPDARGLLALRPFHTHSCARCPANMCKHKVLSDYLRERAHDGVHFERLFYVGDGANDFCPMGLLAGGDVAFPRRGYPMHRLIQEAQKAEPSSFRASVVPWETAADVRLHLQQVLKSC
ALR inh = inhibitors of human sulfhydryl oxidase ALR. P55789. purified ALR, DTT oxidation, H2O2 HRP-luminol luminescence. inhibition, % (test concentration not listed). 290,000 compounds, 3.8% hits. AID 485317;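 active = mean replicate inhibition above about 79%, with every replicate also reaching it, limit read from the data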
Target sequence (P55789 whole entry, looked up): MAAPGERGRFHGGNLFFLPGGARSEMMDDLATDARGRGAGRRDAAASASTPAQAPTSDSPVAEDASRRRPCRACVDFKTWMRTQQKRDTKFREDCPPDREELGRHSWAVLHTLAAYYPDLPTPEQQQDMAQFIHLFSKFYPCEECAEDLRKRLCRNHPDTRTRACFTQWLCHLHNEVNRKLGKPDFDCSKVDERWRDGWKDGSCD
M18AAP inhibitor = blocks P. falciparum M18 aspartyl aminopeptidase; recombinant PfM18AAP, H-Glu-NHMec fluorogenic cleavage; inhibition, % at 7.35 µM; 290,000 compounds, 1.2% hits;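 active = inhibition above the campaign mean inhibition over all tested compounds plus 3 SD, cut at about 28% in these data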;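 also: 0% = plate median of test compound wells and 100% = 2 mM ZnCl2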
PfG6PD confirm = PfG6PD inhibition, single-dose confirmed; AID 504753; shares compounds with PfGluPho inh; 2,400 compounds, 34% hits; recombinant PfGluPho, NADPH-diaphorase-resazurin fluorescence; inhibition, % at 20 µM;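 active = inhibition of at least 50% at 20 µM in any single replicate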;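 also: 0% = DMSO with substrate and 100% = DMSO lacking glucose-6-phosphate substrate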
Diaphorase 10uM = inhibits diaphorase or oxidizes, flagging false PfG6PD hits. shares compounds with PfGluPho inh. diaphorase-coupled resazurin reduction, fluorescence, NADPH 10 uM. inhibition, % at 20 µM. 820 compounds, 39% hits;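 active = average inhibition reaching 50% or more with the compound at 20 µM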;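 also: resorufin red fluorescence formed as diaphorase reduces resazurin using NADPH; 0% = DMSO with enzyme and 100% = DMSO without enzyme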
Diaphorase 30uM = counter-screen for P. falciparum G6PD inhibitors: diaphorase inhibitors, oxidizers. inhibition, % at 20 µM. Diaphorase/resazurin coupled assay, resorufin fluorescence, 30 uM NADPH. 820 compounds, 29% hits. shares compounds with PfGluPho inh;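 active = inhibition averaging 50% or more, tested at 20 µM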;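 also: 0% = DMSO with enzyme and 100% = DMSO wells lacking diaphorase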
Numbers without * were called inactive; · = no result given. An excerpt weighted towards active compounds, which were near 5.6% of everything screened.

SMILES	PfGluPho inh	Cardio protect	PHOSPHO1 inh	ALR inh	M18AAP inhibitor	PfG6PD confirm	others
Cc1cc(NC(=O)COC(=O)C2=NN(c3ccccc3)C(=O)CC2)c([N+](=O)[O-])cc1C	-11	2	·	20	·	·
COc1cc(/C=C2\C(=O)ON=C2c2ccc(Cl)cc2)ccc1O	0	·	·	62	·	·
O=[N+]([O-])c1ccc(Oc2cccc3cccnc23)c([N+](=O)[O-])c1	119*	5	-19	-3	7	95*	Diaphorase 10uM=85*;Diaphorase 30uM=75*
O=C(CSc1ncn(-c2ccccc2)n1)N1CCc2ccccc21	60*	5	24	-7	4	6
NC(=O)c1csc(-c2ccncc2)n1	-10	2	36	-15	-5	·
O=C(O)C1CSC(c2ccco2)N1 (stereo not given)	15	1	-40	-6	21	·
C=CCNc1nc2c3ccccc3n(C(C)=O)c2s1	64*	-1	70*	96*	3	8
COC(=O)c1sc2nc(-c3ccco3)ccc2c1N	76*	-13	27	98*	25	-4
CC1=CC(=NOC(=O)/C=C/c2ccccc2)C=C(C)C1=O	75*	-32	-5	59	6	61*	Diaphorase 10uM=28;Diaphorase 30uM=27
CCOC(=O)C1Nc2ccc(C(=O)O)cc2C2C=CCC12 (stereo not given)	62*	-1	3	-21	6	21
CCCC(C)C(=O)Nc1ncc(S(=O)(=O)c2ccc([N+](=O)[O-])cc2)s1 (stereo not given)	3	-13	-8	-7	1	·
Cc1nn(-c2ccccc2)c(C)c1/C=N/n1c(-c2ccc(Cl)cc2)n[nH]c1=S	14	-5	-12	-1	2	·
CCOC(=O)Cc1csc(NC(=O)CCC(=O)O)n1	-17	3	20	-3	1	·
CCOc1ccc(C(=O)/C=C/c2cn(CN3CCN(C)CC3)c3ccccc23)cc1	62*	-3	8	-5	6	-21
C/C(Cn1nnc([N+](=O)[O-])n1)=N\NC(=O)c1ccc(O)cc1O	49	2	-23	-6	19	67*	Diaphorase 10uM=23;Diaphorase 30uM=31
CCCc1cc(=O)[nH]c2nnc(SCC(=O)NC3CCCCC3)n12	-13	-1	·	-1	·	·
N#CCSc1ccccc1NC(=O)COC(=O)CCNC(=O)c1ccc([N+](=O)[O-])cc1	6	-1	·	·	·	·
Cc1ccc(S(=O)(=O)/N=C2/C=C(Sc3ncn[nH]3)C(=O)c3ccccc32)cc1	120*	-11	73*	-28	51*	103*	Diaphorase 10uM=89*;Diaphorase 30uM=93*
CCOC(=O)CSc1nc2sccc2c(=O)[nH]1	16	4	17	-2	-1	·
COc1ccccc1S(=O)(=O)n1cc(Cc2ccccc2)c(N)n1	76*	12	-6	56	13	7
COc1ccccc1C(=O)N/C(=C/c1ccco1)C(=O)Nc1cccc(C(=O)O)c1	14	0	2	44	16	·
COc1cccc(-c2nnc(NC(=O)c3cccc(F)c3)o2)c1	-25	44	-5	0	·	·
O=C(O)c1cc(O)c2c(c1)[C@H]([C@H]1c3cc(C(=O)O)cc(O)c3C(=O)c3c(O[C@@H]4O[C@H](CO)[C@@H](O)[C@H](O)[C@H]4O)cccc31)c1cccc(OC3O[C@H](CO)[C@@H](O)[C@H](O)[C@H]3O)c1C2=O (stereo not given in full)	71*	15	·	1	·	6
CC(=O)Nc1cccc(NC(=O)c2ccco2)c1	32	1	16	-15	1	·
Cc1ccc(Nc2n[nH]c(=S)s2)c(C)c1	71*	-5	·	·	·	14
SMILES	PfGluPho inh	Cardio protect	PHOSPHO1 inh	ALR inh	M18AAP inhibitor	PfG6PD confirm	others
CN(CC(=O)Nc1ccc(F)cc1)CC(=O)N1CCCCCC1	-18	11	·	-4	·	·
COc1ccc(NC(=S)NC(NC(=O)CCl)C(Cl)(Cl)Cl)c([N+](=O)[O-])c1 (stereo not given)	65*	-6	32	·	-7	48
CC(=O)Nc1ccc2c(c1)ncn2C	-3	5	3	-5	5	·
O=C(Oc1ccc(Br)cc1C(=S)N1CCOCC1)c1ccc([N+](=O)[O-])cc1[N+](=O)[O-]	60*	20	48	·	26	22
COc1ccc([C@@H]2[C@@H]3C(=O)N(C(C)(C)C)C(=O)[C@@H]3[C@]3(C)C(=O)N(c4ccc(C(F)(F)F)cc4)C(=O)N23)cc1	26	-4	-13	-2	2	·
CCOC(=O)c1c(N)sn(-c2ccccc2C)c1=S	73*	2	96*	97*	20	36
COc1ccc(C)cc1Nc1n[n+](-c2ccccc2)c(-c2c(OC)ccc3ccccc23)s1	115*	-19	·	-39	·	75*	Diaphorase 10uM=69*;Diaphorase 30uM=50
COc1cc2c(cc1NC(=O)CSc1ccc(C)cc1)oc1ccccc12	20	-10	18	-6	2	·
CC1CN(c2ccccc2)NC1=O (stereo not given)	106*	-6	-7	99*	-9	107*	Diaphorase 10uM=13;Diaphorase 30uM=15
Cc1ccc(S(=O)(=O)N2C[C@H]3[C@H]4C(=O)N(c5ccccc5)C(=O)[C@H]4C[C@H](OC(=O)NCc4ccccc4)[C@@]3(O)C2)cc1	-11	8	·	·	·	·
Cc1ccc(S(=O)(=O)NCC(=O)N(CC(=O)NCC2CCCO2)Cc2ccco2)cc1 (stereo not given)	8	2	8	1	4	·
COc1ccc(NC(=O)Nc2cccc([N+](=O)[O-])c2)cc1Cl	61*	-17	-6	67	15	10
Cc1ccc(-c2nc3ccc([N+](=O)[O-])cc3[nH]2)cc1	99*	-33	-19	-16	3	38
CC1(C(=O)Nc2ccc3c(c2)OCO3)CCN1C(=O)c1ccco1 (stereo not given)	·	-1	·	·	·	·
CCc1ccc2c(c1)NC(=O)C2(C)Cc1ccccc1C#N (stereo not given)	·	10	·	·	·	·
COc1ccc(CN(CC(O)COCc2ccccc2)S(=O)(=O)c2ccccc2Br)cc1 (stereo not given)	6	0	·	·	·	·
CCOC(=O)c1c(-c2ccc(C)o2)csc1NC(=O)COC(=O)c1cccs1	59*	26	-10	2	-86	-3
NC(=O)CN1CCN(Cc2ccc3c(c2)OCO3)CC1	-12	2	25	·	-6	·
C[n+]1ccccc1/C=C1\Sc2ccccc2N1CCO	-1	-6	29	70	7	·
O=C(COC(=O)Cn1cnc2ccccc2c1=O)Nc1ccccc1Sc1ccc(Cl)cc1	71*	5	12	43	-1	38
CC(=O)Oc1cc2c3c(c1)/C(=C1/SC(=S)NC1=O)C(=O)N3C(C)(C)C=C2C	80*	-11	-44	21	7	41
O=C(O)CSc1cc(NS(=O)(=O)c2cccc([N+](=O)[O-])c2)c2ccccc2c1O	106*	-16	37	·	-31	89*	Diaphorase 10uM=51*;Diaphorase 30uM=41
N#CC1=C2SCN(c3ccc(F)cc3)CN2C(=O)CC1c1cccc(F)c1 (stereo not given)	69*	-1	64*	4	27	25
COc1ccc(C(C)=O)cc1Cn1c(C)c(C(=O)NCc2ccc3c(c2)OCO3)sc1=O	·	8	·	·	·	·
COc1ccccc1NC(=O)c1ccc(S(=O)(=O)N2CCCC(C)C2)cc1 (stereo not given)	8	-5	18	0	-7	·
CC1(C)CN(c2ccccc2)N(C(=O)c2ccc(C#N)cc2)C1=O	95*	6	52	85*	-2	68*	Diaphorase 10uM=1;Diaphorase 30uM=1
